Data on 64 molecules can be found in the antibiotic and cytotoxicity screens of Wong et al. (2023).

Screen size: about 39,000 compounds; about 3,300 (8.5%) were called active. The sample as a whole holds a higher share of actives than the screen did.

In this experiment the test system is HepG2. The experiment is described as follows: cytotoxicity call (relative viability < 0.9). The note with it: 10 µM.
Regarding `C[C@@H]1CN([C@H](C)CO)C(=O)c2cccc(NC(=O)Nc3cccc4ccccc34)c2O[C@@H]1CN(C)S(=O)(=O)c1ccccc1`, the cytotoxicity call was “inactive”.
To `O=C(CCCN1CCC(O)(c2ccc(Cl)cc2)CC1)c1ccc(F)cc1` belongs “active”; to `C[C@H](CO)N1C[C@H](C)[C@H](CN(C)S(=O)(=O)c2cccs2)Oc2ccc(NC(=O)CCN3CCOCC3)cc2CC1=O`, “inactive”; to `O=C(C[C@@H]1C[C@@H]2c3cc(NC(=O)NC4CCCC4)ccc3O[C@@H]2[C@H](CO)O1)NCc1ccc2c(c1)OCO2`, “inactive”.
The value for `CC(=O)OCCNC(=O)c1cccnc1` was “inactive”; that for `COCC(=O)N(C)C[C@@H]1Oc2cc(C#Cc3ccccc3)ccc2S(=O)(=O)N([C@@H](C)CO)C[C@@H]1C` was “inactive”; that for `COc1ccc(S(=O)(=O)Nc2ccc3c(c2)[C@H]2C[C@H](CC(=O)NCC4CC4)O[C@@H](CO)[C@H]2O3)cc1` was “inactive”.
To `Cc1ccc(S(=O)(=O)Nc2cccc3c2O[C@H](CN(C)Cc2ccc(-c4ccccc4)cc2)[C@@H](C)CN([C@@H](C)CO)C3=O)cc1` belongs “inactive”; to `COc1ccc(S(=O)(=O)Nc2ccc3c(c2)C(=O)N([C@H](C)CO)C[C@H](C)[C@H](CN(C)C(=O)Nc2ccc4c(c2)OCO4)OCCCC[C@H](C)O3)cc1`, “inactive”.
In the case of `C[C@@H]1CN([C@H](C)CO)C(=O)c2cccc(NC(=O)Nc3ccc(C(F)(F)F)cc3)c2O[C@@H]1CN(C)C(=O)Nc1cccc2ccccc12`, the cytotoxicity call is “inactive”.
To `COc1ccc(S(=O)(=O)N(C)C[C@@H]2Oc3c(NC(=O)Nc4cccc5ccccc45)cccc3C(=O)N([C@@H](C)CO)C[C@H]2C)cc1` belongs “inactive”; to `C[C@@H]1CN([C@@H](C)CO)S(=O)(=O)c2ccc(C#Cc3ccccc3F)cc2O[C@H]1CN(C)CC1CC1`, “inactive”; to `C[C@H](CO)N1C[C@H](C)[C@@H](CN(C)Cc2ccc(Oc3ccccc3)cc2)Oc2ccc(NC(=O)Nc3ccccc3)cc2C1=O`, “active”.
The value for `C[C@@H]1CCCCO[C@H](CN(C)C(=O)Nc2cccc3ccccc23)[C@@H](C)CN([C@H](C)CO)C(=O)c2cc(NC(=O)Nc3cccc4ccccc34)ccc2O1` was “inactive”.
The value for `CCCNC(=O)N1C[C@]2(CCN(CC2)S(=O)(=O)c2ccc(cc2)OC)c2c(n(c3cc(ccc23)OC)C)[C@H]1CO` was “inactive”; that for `C[C@H]1CCCCO[C@@H](CN(C)Cc2ccc3c(c2)OCO3)[C@@H](C)CN([C@@H](C)CO)C(=O)c2cc(NS(=O)(=O)c3ccc(F)cc3)ccc2O1` was “inactive”; that for `COc1ccc(-c2cc(=O)c3c(O)cc(O[C@@H]4O[C@H](CO)[C@@H](O)[C@H](O)[C@H]4O[C@@H]4O[C@H](COC(C)=O)[C@@H](O)[C@@H](O)[C@H]4O)c(O)c3o2)cc1` was “inactive”.
`COCC(=O)N(C)C[C@H]1Oc2cc(-c3ccc(C#N)cc3)ccc2S(=O)(=O)N([C@H](C)CO)C[C@@H]1C`: the cytotoxicity call was “inactive”.
In the case of `COCCOC(=O)N1C(=O)[C@@]2(c3cc(C#CC4(O)CCCCCC4)ccc31)[C@H](C(=O)N1CCCCCCC1)[C@H]1C(=O)O[C@H](c3ccccc3)[C@H](c3ccccc3)N1[C@@H]2c1ccc(OCCO)cc1`, the cytotoxicity call was “active”.
In the case of `COc1ccc(S(=O)(=O)Nc2ccc3c(c2)C(=O)N([C@H](C)CO)C[C@H](C)[C@H](CN(C)C(=O)Nc2ccc(C(F)(F)F)cc2)OCCCC[C@@H](C)O3)cc1`, the cytotoxicity call was “inactive”.
On to `C[C@@H](Oc1cc(-n2cnc3ccc(CN4CCN(C)CC4)cc32)sc1C(N)=O)c1ccccc1C(F)(F)F`, for which the cytotoxicity call is “active”.
Consider `O=C(NCc1ccncc1)C(=O)NC[C@H]1OCCN1S(=O)(=O)c1ccc(F)cc1`, for which the cytotoxicity call was “inactive”.
For `O=C(O)c1cc2ccc(O)c(=O)c-2c(O)c(O)c1`, the cytotoxicity call is “inactive”.
In the case of `CC(=O)c1ccc2c(c1)N(CCCN(C)C)c1ccccc1S2.O=C(O)C=CC(=O)O`, the cytotoxicity call was “inactive”.
The value for `C[C@H]1CN([C@@H](C)CO)C(=O)c2cc(C#Cc3cccnc3)cnc2O[C@H]1CN(C)S(=O)(=O)c1ccccc1F` was “inactive”; that for `O=C(C[C@H]1C[C@H]2c3cc(NC(=O)Nc4ccccc4F)ccc3O[C@H]2[C@H](CO)O1)NCc1ccc(Oc2ccccc2)cc1` was “inactive”; that for `C[C@H](CO)N1C[C@H](C)[C@H](CN(C)S(=O)(=O)c2ccc(F)cc2)Oc2ccc(NS(=O)(=O)c3ccc(F)cc3)cc2CC1=O` was “inactive”.
To `C[C@H](CO)N1C[C@H](C)[C@@H](CN(C)Cc2ccc(Oc3ccccc3)cc2)Oc2ccc(NC(=O)CCC(F)(F)F)cc2C1=O` belongs “inactive”; to `CCc1ccc(-c2cc3c(=O)n(CC(=O)NCCN4CCOCC4)nc(C)n3n2)cc1`, “inactive”.
The value for `O=C1Nc2ccc(I)cc2C1=Cc1cc(Br)c(O)c(Br)c1` was “active”; that for `C[C@@H]1CN([C@@H](C)CO)S(=O)(=O)c2ccc(-c3cccnc3)cc2O[C@@H]1CN(C)C(=O)c1ccc2c(c1)OCO2` was “inactive”.
As for `COc1ccc(NC(=O)N(C)C[C@H]2OCCCC[C@H](C)Oc3ccc(NS(=O)(=O)c4ccccc4)cc3C(=O)N([C@@H](C)CO)C[C@@H]2C)cc1`, the cytotoxicity call was “inactive”.
Consider `O=C(C[C@@H]1C=C[C@H](NS(=O)(=O)c2ccc(F)cc2)[C@@H](CO)O1)N1CCC(Cc2ccccc2)CC1`, for which the cytotoxicity call is “inactive”.
The value for `C[C@@H]1CN([C@H](C)CO)C(=O)c2cc(NC(=O)Nc3ccc(C(F)(F)F)cc3)ccc2O[C@@H](C)CCCCO[C@H]1CN(C)S(=O)(=O)c1cccs1` was “inactive”; that for `C[C@@H]1CN([C@H](C)CO)C(=O)c2cc(NC(=O)c3ccccc3)ccc2O[C@@H](C)CCCCO[C@@H]1CN(C)Cc1ccc(C(F)(F)F)cc1` was “inactive”; that for `COc1ccc(CN(C)C[C@@H]2OCCCC[C@H](C)Oc3ccc(NC(=O)Nc4ccc(OC)cc4)cc3C(=O)N([C@H](C)CO)C[C@@H]2C)cc1` was “inactive”.
With `Cc1noc(C)c1NC(=O)N(C)C[C@H]1Oc2ccc(NS(=O)(=O)c3cn(C)cn3)cc2CC(=O)N([C@H](C)CO)C[C@@H]1C`, the cytotoxicity call was “inactive”.
Turning to `C[C@@H]1CN([C@@H](C)CO)C(=O)Cc2cc(NC(=O)Nc3ccc(C(F)(F)F)cc3)ccc2O[C@H]1CN(C)Cc1ccc(-c2ccccc2)cc1`, the cytotoxicity call was “active”.
To `CNC[C@H]1OCCCC[C@@H](C)Oc2ccc(NC(=O)Nc3cccc4ccccc34)cc2C(=O)N([C@H](C)CO)C[C@H]1C` belongs “inactive”.
The value for `Cc1ccc(OC(=O)N(C)C[C@@H]2OCc3ccccc3-c3ccccc3C(=O)N([C@@H](C)CO)C[C@H]2C)cc1` was “inactive”; that for `C[C@H](CO)N1C[C@H](C)[C@H](CN(C)Cc2ccccc2)OCCCC[C@H](C)Oc2ccc(NS(=O)(=O)c3cccs3)cc2C1=O` was “inactive”; that for `C[C@@H]1CN([C@H](C)CO)C(=O)c2cccc(NS(=O)(=O)c3ccccc3)c2O[C@@H]1CN(C)Cc1ccc(-c2ccccc2)cc1` was “active”.
On to `C[C@@H]1CCCCO[C@@H](CN(C)C(=O)Nc2ccccc2)[C@H](C)CN([C@H](C)CO)C(=O)c2cc(NS(=O)(=O)c3ccccc3)ccc2O1`, for which the cytotoxicity call was “inactive”.
The value for `COc1ccc(S(=O)(=O)Nc2ccc3c(c2)C(=O)N([C@@H](C)CO)C[C@H](C)[C@H](CN(C)Cc2ccc4c(c2)OCO4)OCCCC[C@H](C)O3)cc1` was “inactive”.
To `C[C@@H]1CN([C@@H](C)CO)C(=O)c2cc(NS(=O)(=O)c3ccccc3)ccc2O[C@@H](C)CCCCO[C@@H]1CN(C)C(=O)Nc1ccc2c(c1)OCO2` belongs “inactive”; to `C[C@@H]1CN([C@H](C)CO)C(=O)Cc2cc(NS(=O)(=O)c3ccc(F)cc3)ccc2O[C@H]1CN(C)S(=O)(=O)c1ccccc1`, “inactive”.
Regarding `COc1ccc(CN(C)C[C@H]2OCCCC[C@H](C)Oc3ccc(NC(=O)Nc4cccc5ccccc45)cc3C(=O)N([C@@H](C)CO)C[C@H]2C)cc1`, the cytotoxicity call is “inactive”.
To `O=C(O)c1cc(=O)cc[nH]1` belongs “inactive”.
On to `C[C@@H]1CN([C@H](C)CO)C(=O)Cc2cc(NC(=O)Cc3cn(C)c4ccccc34)ccc2O[C@@H]1CN(C)Cc1ccc(Cl)c(Cl)c1`, for which the cytotoxicity call is “active”.
The value for `O=C(Nc1cccc2cccnc12)[C@@H]1[C@H](c2ccc(C(F)(F)F)cc2)CC(=O)N1C(=O)OCc1ccccc1` was “inactive”.
Turning to `Cn1c(O)cc(=O)n(C)c1=O`, the cytotoxicity call was “inactive”.
In the case of `C[C@@H]1CCCCO[C@@H](CN(C)Cc2ccc(C(F)(F)F)cc2)[C@@H](C)CN([C@H](C)CO)C(=O)c2cc(NC(=O)CCCN(C)C)ccc2O1`, the cytotoxicity call is “inactive”.
The value for `Cc1noc(C)c1S(=O)(=O)Nc1cccc2c1O[C@H](CN(C)C(=O)Nc1ccc3c(c1)OCO3)[C@H](C)CN([C@@H](C)CO)C2=O` was “inactive”; that for `Cc1n[nH]c(C)c1S(=O)(=O)N1CCCC1` was “inactive”; that for `C[C@@H]1CN([C@H](C)CO)C(=O)Cc2cc(NS(=O)(=O)c3ccc(F)cc3)ccc2O[C@H]1CN(C)Cc1ccc(Oc2ccccc2)cc1` was “active”.
Turning to `C[C@@H]1CN([C@@H](C)CO)C(=O)c2cc(NC(=O)Nc3ccc(C(F)(F)F)cc3)ccc2O[C@H]1CN(C)S(=O)(=O)c1ccc(Cl)cc1`, the cytotoxicity call is “active”.
As for `C[C@@H]1CN([C@H](C)CO)C(=O)Cc2cc(NC(=O)C3CCCCC3)ccc2O[C@H]1CN(C)S(=O)(=O)c1cn(C)cn1`, the cytotoxicity call is “inactive”.
`C[C@H]1CN([C@@H](C)CO)C(=O)c2cc(NS(C)(=O)=O)ccc2O[C@H]1CN(C)C(=O)Nc1ccc(C(F)(F)F)cc1`: the cytotoxicity call was “active”.
Consider `C[C@H](CO)N1C[C@H](C)[C@H](CN(C)Cc2ccc(C(F)(F)F)cc2)OCCCC[C@H](C)Oc2ccc(NS(=O)(=O)c3ccccc3)cc2C1=O`, for which the cytotoxicity call was “active”.
`COc1ccc(S(=O)(=O)Nc2ccc3c(c2)CC(=O)N([C@@H](C)CO)C[C@@H](C)[C@H](CN(C)Cc2ccc(C(=O)O)cc2)O3)cc1`: the cytotoxicity call was “inactive”.
As for `C[C@H]1CN([C@@H](C)CO)C(=O)c2cc(NS(=O)(=O)c3ccccc3)ccc2O[C@@H]1CN(C)CC1CC1`, the cytotoxicity call is “inactive”.
The value for `COc1ccc(S(=O)(=O)Nc2ccc3c(c2)C(=O)N([C@@H](C)CO)C[C@@H](C)[C@H](CN(C)Cc2ccc(-c4ccccc4)cc2)O3)cc1` was “inactive”; that for `C[C@H]1CCCCO[C@@H](CN(C)C)[C@@H](C)CN([C@@H](C)CO)C(=O)c2cc(NC(=O)Nc3ccc(C(F)(F)F)cc3)ccc2O1` was “active”.
Regarding `CC1OC1P(=O)([O-])[O-].[Ca+2]` (centres undefined), the cytotoxicity call was “inactive”.
